# Compound activity: PubChem, several laboratories
# MLLE-PAM2 inh = blocks PAM2 peptide binding to the PABP1 MLLE domain. GST-MLLE / FITC-PAM2 fluorescence polarization. inhibition, % at 20 µM. P11940. AID 588489. hit rate 0.36% among 360,000; in the data active = inhibition above about 35%, passing the limit was not always enough;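 note: plate controls were DMSO wells with GST-MLLE for no effect and wells lacking GST-MLLE protein for full effect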
# PABP FP inh = PABP-poly(A) binding inhibition; inhibition, % at 35 µM; PABP-poly(A) RNA binding, fluorescence polarization; P11940; hit rate 1% among 290,000;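 note: calls also rest on retests at 20 µM and on dose response follow-up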
# eIF4E 4G PPI = eIF4E/eIF4G interaction inhibition in translation initiation; inhibition, % at 21.7 µM; AID 782; hit rate 0.37% among 220,000; TR-FRET eIF4E-eIF4GI(517-606) binding, 2 h;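 active = inhibition above about 30%, limit read from the data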;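 note: 0% = full FRET control wells and 100% = background wells lacking eIF4GI fragment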
# PERK inhibitor = blocks human PERK kinase; Q9NZJ5; CHO PERK-DD fusion, SEAP luminescence translation reporter; inhibition, % at 5.6 µM; hit rate 0.17% among 220,000; AID 1416;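 active = inhibition above the mean inhibition of all tested compounds plus 3 SD, set separately per screening campaign, cut at about 2.9% in these data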;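 note: PERK kinase domain activated by AP20187 dimerizer at 100 nM; 0% = DMSO with dimerizer and 100% = rapamycin at 8.4 µM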
# M18AAP inhibitor = blocks P. falciparum M18 aspartyl aminopeptidase | recombinant PfM18AAP, H-Glu-NHMec fluorogenic cleavage | inhibition, % at 7.35 µM | hit rate 1.2% among 290,000 | AID 1822;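 active = inhibition above the campaign mean inhibition over all tested compounds plus 3 SD, cut at about 28% in these data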;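 note: 0% = plate median of test compound wells and 100% = 2 mM ZnCl2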
# eIF4H FP inh = inhibitors of RNA binding by human eIF4H | hit rate 0.94% among 290,000 | eIF4H fluorescence polarization binding assay | inhibition, % at 35 µM | Q15056;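 note: calls also rest on retests at 20 µM and on dose response follow-up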
# * hit, by the source's call; ? = inconclusive; . = not tested or not shown; + = active, no number. Compounds with a hit are over-represented: about 2.4% of the library has one in this group of screens. Unless noted, the rule behind the calls is not given here.
SMILES,MLLE-PAM2 inh,PABP FP inh,eIF4E 4G PPI,PERK inhibitor,M18AAP inhibitor,eIF4H FP inh
CN(C)C1(CN=Cc2cc(Cl)cc([N+](=O)[O-])c2O)CCCCC1,2,16,.,.,30*,4
COc1ccc(CN2C(=O)C(CC(=O)NCCCCc3ccccc3)CC(C(=O)N(C)C)=C2C)cc1 (stereo unspecified),-2,.,.,.,.,.
Cc1ccc(-c2n[nH]c(=S)n2-c2ccccc2)cc1,-5,18,-1,0,22,-3
CCc1nnc(NC(=S)Nc2ccccc2)s1,35,-4,-2,0,2,1
COc1ccc(/C=N/Nc2nonc2N)cc1OC,-5,-6,8,1,5,2
O=C(/C(=C/c1ccccc1)n1cncn1)c1ccc(Cl)cc1Cl,3,-4,-3,0,54*,-14
O=C(NCC1CCCO1)c1cc(-c2ccncc2)nc2ccccc12 (stereo unspecified),12,.,.,.,.,.
CC(=O)OCCNc1cc(SCc2ccco2)c2nonc2c1[N+](=O)[O-],37,42,3,-1,-6,96
COc1ccc(C(=S)N2CCCC2)cc1OC,-3,-8,-5,1,1,-7
COc1ccc(-n2cnnc2SCC(=O)Nc2cc(C)on2)cc1,-6,18*,-2,0,-1,63*
O=C(O)C(=O)Nc1ncn[nH]1,4,.,.,.,.,.
CCOC(=O)C1=C(O)/C(=C/c2ccc(-c3ccccc3C(=O)O)o2)SC1=Nc1ccc(OC)cc1,-75,82*,2,1,-4,78*
COC(=O)c1[nH]c2c(c1C)C(=O)CCC2,2,3,5,-1,-1,-2
Nc1cc2c(cc1C(=O)c1cccc(Br)c1)OCCO2,-5,-5,1,0,-1,-14
CCOC(=O)c1cc(-c2ccccc2)sc1NC(=O)C(C)N1C(=O)NC(C)(c2ccc(Cl)cc2)C1=O (stereo unspecified),-46,71*,-19,-2,-4,+
CCCCCc1c(O)nc(SCCN(CC)CC)[nH]c1=O,6,76*,-5,0,0,+
CCc1c(C)sc(NC(=O)c2ccco2)c1C(=O)N1CCOCC1,40*,-2,-1,0,3,14
CC(C)C(=O)Nc1c2c(nn1-c1ccc(F)cc1)CSC2,-1,-12,.,.,-2,1
Cc1cccn2c(=O)c3cc(C(N)=S)c(=N)n(CCCN4CCOCC4)c3nc12,19,+,3,1,4,75*
O=C(COc1cc(Cl)ccc1Cl)Nc1ccc2c(c1)CCC2,-12,6.4*,-4,0,0,64*
Cc1cc(Cl)ccc1C(=O)C1CCCN(C(=O)c2cncs2)C1 (stereo unspecified),0,13,.,.,-4,-7
CC(C)c1ccc(O)c(NC(=O)c2cncc(Br)c2)c1,1,8,-2,1,2,-12
O=C(CN1Cc2ccccc2C1=O)Nc1ccc2c(c1)OCCO2,2,-4,.,.,0,0
COc1ccc(C2/C=C\CN(C(=O)C3CCCC3)CC(=O)N2Cc2ccc(F)cc2)cc1 (stereo unspecified),-7,-7,-5,.,.,-2
O=C(Nc1ccn(Cc2ccc(Cl)cc2)n1)c1ccc2c(c1)OCO2,1,-2,1,0,2,-1
SMILES,MLLE-PAM2 inh,PABP FP inh,eIF4E 4G PPI,PERK inhibitor,M18AAP inhibitor,eIF4H FP inh
Nc1ncc(N=Nc2cc(C(=O)O)ccc2Cl)s1,16,48,2,0,29*,42
O=C(O)C1C2C=CC3(CN(Cc4ccco4)C(=O)C13)O2 (stereo unspecified),6,14,4,1,3,84*
CNC(=O)c1c(NC(=O)c2ccc(S(=O)(=O)N3CCCC3)cc2)sc2c1CCN(C(C)C)C2,.,23,.,.,32*,?
COCCNC(=O)CN(C(=O)Cn1nnc2ccccc21)c1cccc(C)c1C,8,7,2,1,2,-5
Cc1ccc(CNC(=O)c2ccc(-n3cccc3)cc2)cc1,-12,6,38*,-1,-8,72
O=S(=O)(c1ccc(NC(=S)NCCc2ccccc2)cc1)N1CCOCC1,16,-2,-3,-1,-7,2
COc1ccc(Cc2nnc(Nc3c(C)cccc3C)o2)cc1OC,1,7,-3,-1,-9,-5
